PubChem BioAssay (Tox21)
Inconclusive results are not listed. Calls of active or inactive are those of the source. Unless noted, calls follow the shape of the dose curve; as a rule, active = well fitted curve in the direction sought with a large enough effect in the repeat runs; inconclusive = weak or mixed curves; inactive = no such curve, though single readings can be large; an effect the other way counts as inactive or inconclusive.

How the values were obtained:
[1] = target: Retinoic acid receptor RXR-alpha (Homo sapiens) (UniProt P19793); assay: qHTS assay to identify small molecule agonists of the RXR signaling pathway (AID 1159527; calls by dose curve; also: nearly all actives have a fitted effect of over 35% in size)
Method in brief: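 Compounds in DMSO were added to RXR-alpha-UAS-bla HEK 293T cells kept in 2% charcoal-stripped serum, and incubated 16 hr at 37 C with 5% CO2. Reporter signal came from a 2 hr B/G FRET substrate step.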

[2] = qHTS assay to identify small molecule agonists of the RXR signaling pathway - cell viability counter screen (AID 1159529);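 also: HEK 293T cells carrying an RXR-alpha UAS beta-lactamase reporter; series mostly up to about 77 µM; nearly all actives have a fitted effect of over 50% in size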
Method in brief: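 Counter screen: CellTiter-Glo luminescence. Cells: RXR-alpha-UAS-bla HEK 293T. Medium: 2% charcoal-stripped FBS. Treatment: 16 h, 37 C. Reagent incubation: 30 min, RT.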

[3] = qHTS assay to identify small molecule antagonists of the retinoid acid receptor (RAR) signaling pathway - cell viability counter screen (AID 1159551); also: nearly all actives have a fitted effect of over 35% in size
Method in brief: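 Retinol-stimulated (1 uM final) C3RL4 cells, compound 6 h, 37 C; readout CellTiter-Glo luminescence (ATP) after 30 min RT incubation.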

[4] = qHTS assay to identify small molecule antagonists of the estrogen related receptor (ERR) signaling pathway from Tox21 library - cell viability counter screen (AID 1224834); also: nearly all actives have a fitted effect of over 30% in size
Method in brief: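 After 17.5 h of compound exposure at 37 C, ERR cells are incubated with CellTiter-Fluor for 30 min and fluorescence intensity serves as the viability measure.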

[5] = target: Luciferin 4-monooxygenase (Photinus pyralis) (UniProt P08659); assay: qHTS assay to identify small molecule inhibitors of firefly luciferase (AID 1224835); also: series mostly up to about 120 µM; nearly all actives have a fitted effect of over 25% in size
Method in brief: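 Quantitative HTS format; KM concentrations of both substrates. Purified P. pyralis FLuc activity quantified from luminescence images.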

[6] = qHTS assay to identify small molecule agonists of the constitutive androstane receptor (CAR) signaling pathway - cell viability counter screen (AID 1224836); also: series mostly up to about 92 µM; nearly all actives have a fitted effect of over 45% in size
Method in brief: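 Double-stable HepG2 hepatoma cells (hCAR plus CYP2B6-2.2kb) are treated for 23 h at 37 C with test compounds in 15-point concentration series. PK11195 at 0.75 uM final is co-added. Cell viability is quantified by CellTiter-Fluor.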

[7] = qHTS assay to identify small molecule antagonists of the constitutive androstane receptor (CAR) signaling pathway - cell viability counter screen (AID 1224837); also: series mostly up to about 92 µM; nearly all actives have a fitted effect of over 45% in size
Method in brief: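 Counter screen run in HepG2-CYP2B6-hCAR cells: 4 hr settle, compound titration (15 concentrations) with 50 nM CITCO, 23 hr at 37 C/5% CO2, CellTiter-Fluor fluorescence.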

[8] = target: Nuclear receptor subfamily 1 group I member 3 (Homo sapiens) (UniProt Q14994); assay: qHTS assay to identify small molecule antagonists of the constitutive androstane receptor (CAR) signaling pathway (AID 1224838);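 also: HepG2 cells stably expressing hCAR with CYP2B6 luciferase reporter stimulated by CITCO; nearly all actives have a fitted effect of over 40% in size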
Method in brief: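 Cell line: HepG2 double-stable for hCAR and CYP2B6-2.2kb reporter. Agonist: CITCO, 50 nM final. Compounds: 15 concentrations, 24 h, 37 C. Detection: ONE-Glo luminescence.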

[9] = target: Nuclear receptor subfamily 1 group I member 3 (Homo sapiens) (UniProt Q14994); assay: qHTS assay to identify small molecule agonists of the constitutive androstane receptor (CAR) signaling pathway (AID 1224839);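 also: HepG2 cells stably carrying human CAR and a CYP2B6 luciferase reporter; series mostly up to about 92 µM; nearly all actives have a fitted effect of over 15% in size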
Method in brief: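 Readout: firefly luciferase luminescence via ONE-Glo. System: HepG2 double-stable for hCAR and CYP2B6-2.2kb. Conditions: 15-point compound titration, PK11195 at 0.75 uM final, 24 h incubation.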

[10] = qHTS assay to identify small molecule antagonists of the estrogen related receptor signaling pathway with the pleiotropic PPARgamma coactivator (PGC) from Tox21 10K library - cell viability counter screen (AID 1224840; active = well fitted cell-killing curve with a large enough effect in the repeat runs, not every such curve was filed as active; also: nearly all actives have a fitted effect of over 40% in size)
Method in brief: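 Following seeding of 2,000 PGC/ERR cells/well and 6 hours' incubation, test compounds were delivered in DMSO. The plates then sat 17.5 hours at 37 C before a fluorogenic live-cell protease reagent (CellTiter-Fluor) was read after 30 min.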

[11] = qHTS assay to identify small molecule antagonists of the estrogen related receptor (ERR) signaling pathway - cell viability counter screen (AID 1224818); also: series mostly up to about 46 µM
Method in brief: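 After a 6 h pre-incubation, ERR cells were dosed by pin tool with compounds, positive/negative controls or DMSO alone. Following 17.5 h at 37 C and 30 min with CellTiter-Fluor, fluorescence was recorded.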

[12] = qHTS assay to identify small molecule antagonists of the estrogen related receptor signaling pathway with the pleiotropic PPARgamma coactivator (PGC) cell viability counter screen (AID 1224822; also: series mostly up to about 46 µM)
Method in brief: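 PGC/ERR cells were plated at 2,000 per well and allowed 6 h to settle before compound addition. Following 17.5 h at 37 C, CellTiter-Fluor reagent was added and fluorescence was read 30 min later.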

[13] = qHTS assay to identify small molecule antagonists of the estrogen related receptor signaling pathway with the pleiotropic PPARgamma coactivator (PGC) from Tox21 10K library (AID 1224841; call rule not given here; also: series mostly up to about 92 µM; actives are mostly falling curves and most rising ones were filed inactive; nearly all actives have a fitted effect of over 50% in size)
Method in brief: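 qHTS antagonist format: PGC/ERR cells, 2k/well, compound in DMSO by pin transfer after 6 h attachment, 18 h treatment at 37 C, One-Glo luminescence read at 30 min.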

[14] = qHTS assay to identify small molecule agonists of the estrogen related receptor signaling pathway with the pleiotropic PPARgamma coactivator (PGC) from Tox21 10K library (AID 1224842); also: nearly all actives have a fitted effect of over 15% in size
Method in brief: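 PGC/ERR reporter cells (NTP line) were seeded 2,000 per well, rested 6 h at 37 C/5% CO2, then pin-dosed with compounds in DMSO for 18 h at 37 C; luciferase read by One-Glo luminescence after 30 min at room temperature.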
% is scaled to controls: 0 for no effect and ±100 for the full control effect.

Chain of Luciferin 4-monooxygenase (Photinus pyralis) (P08659 whole entry, looked up): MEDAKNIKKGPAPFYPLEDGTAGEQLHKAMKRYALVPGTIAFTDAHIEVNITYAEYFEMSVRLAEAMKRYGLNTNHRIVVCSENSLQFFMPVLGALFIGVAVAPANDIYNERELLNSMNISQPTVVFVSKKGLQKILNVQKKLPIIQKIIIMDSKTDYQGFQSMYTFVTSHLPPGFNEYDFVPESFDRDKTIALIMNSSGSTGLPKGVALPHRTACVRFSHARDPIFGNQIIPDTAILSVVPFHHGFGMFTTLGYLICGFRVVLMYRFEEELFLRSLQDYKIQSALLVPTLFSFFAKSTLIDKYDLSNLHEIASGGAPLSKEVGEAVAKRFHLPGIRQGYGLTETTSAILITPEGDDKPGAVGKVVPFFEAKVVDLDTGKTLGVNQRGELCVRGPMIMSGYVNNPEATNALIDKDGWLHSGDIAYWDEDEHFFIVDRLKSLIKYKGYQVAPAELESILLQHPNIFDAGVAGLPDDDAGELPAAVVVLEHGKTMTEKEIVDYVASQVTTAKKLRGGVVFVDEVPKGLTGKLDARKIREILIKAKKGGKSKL
Chain of Nuclear receptor subfamily 1 group I member 3 (Homo sapiens) (Q14994 whole entry, looked up): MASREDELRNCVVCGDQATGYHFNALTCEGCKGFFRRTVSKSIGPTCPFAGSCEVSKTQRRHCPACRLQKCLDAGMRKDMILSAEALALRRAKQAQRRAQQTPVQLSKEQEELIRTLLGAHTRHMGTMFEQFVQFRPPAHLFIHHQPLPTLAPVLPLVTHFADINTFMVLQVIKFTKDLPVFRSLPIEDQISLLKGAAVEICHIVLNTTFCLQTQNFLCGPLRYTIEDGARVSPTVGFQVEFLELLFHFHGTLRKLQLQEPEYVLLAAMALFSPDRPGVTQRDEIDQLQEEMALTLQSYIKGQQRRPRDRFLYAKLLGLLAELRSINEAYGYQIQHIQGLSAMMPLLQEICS
Chain of Retinoic acid receptor RXR-alpha (Homo sapiens) (P19793 whole entry, looked up): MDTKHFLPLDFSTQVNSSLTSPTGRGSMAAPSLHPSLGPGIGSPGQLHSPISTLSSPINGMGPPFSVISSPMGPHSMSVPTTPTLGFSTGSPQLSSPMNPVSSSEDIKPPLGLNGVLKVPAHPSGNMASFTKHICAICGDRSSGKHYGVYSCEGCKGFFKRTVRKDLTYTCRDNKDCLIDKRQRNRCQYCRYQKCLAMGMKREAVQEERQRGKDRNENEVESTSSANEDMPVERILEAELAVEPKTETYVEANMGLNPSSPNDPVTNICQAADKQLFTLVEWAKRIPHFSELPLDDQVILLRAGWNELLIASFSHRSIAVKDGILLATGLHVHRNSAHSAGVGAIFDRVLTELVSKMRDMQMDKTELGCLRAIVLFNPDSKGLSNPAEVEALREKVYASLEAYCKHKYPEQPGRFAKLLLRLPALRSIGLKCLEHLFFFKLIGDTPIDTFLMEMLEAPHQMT

CCC(CC)CO
inactive: Potency [1] | outcome [2] | outcome [3] | Potency [4] | Potency [5] | Potency [6] | Potency [7] | outcome [8] | Potency [9] | outcome [10]

CC1=CCC(C(C)C)=CC1
inactive: Potency [1] | outcome [2] | outcome [3] | Potency [4] | Potency [5] | Potency [6] | Potency [7] | outcome [8] | Potency [9] | outcome [10]

CNS(=O)(=O)CCc1ccc2[nH]cc(C3CCN(C)CC3)c2c1
inactive: Potency [1] | outcome [2] | outcome [3] | outcome [11] | outcome [12] | Potency [4] | Potency [6] | Potency [7] | outcome [8] | Potency [9] | outcome [10]

Cc1cc(C(C)(C)C)c(O)c(C)c1CC1=NCCN1
inactive: Potency [1] | outcome [2] | outcome [3] | outcome [11] | outcome [12] | Potency [4] | Potency [5] | Potency [6] | Potency [7] | outcome [8] | Potency [9] | outcome [10]

CCCC/C=C\CCCCCCCCCC=O
inactive: Potency [1] | outcome [2] | outcome [3] | Potency [4] | Potency [5] | Potency [6] | Potency [7] | outcome [8] | Potency [9] | outcome [10] | Potency [13] | outcome [14]

C=C(C)C1CCC(C)(O)CC1 (centres undefined)
inactive: Potency [1] | outcome [2] | outcome [3] | Potency [4] | Potency [5] | Potency [6] | Potency [7] | outcome [8] | Potency [9] | outcome [10]

COCCOC(=O)C1=C(C)NC(C)=C(C(=O)OC(C)C)C1c1cccc([N+](=O)[O-])c1 (centres undefined)
inactive: Potency [1] | outcome [2] | outcome [3] | outcome [11] | Potency [5] | Potency [6] | Potency [7] | outcome [8] | outcome [10]

CC(C)NCC(O)COc1ccc(COCCOC(C)C)cc1 (centres undefined)
inactive: Potency [1] | outcome [2] | outcome [3] | outcome [11] | outcome [12] | Potency [4] | Potency [6] | Potency [7] | outcome [8] | Potency [9] | outcome [10]

N[C@@H](COP(=O)(O)O)C(=O)O
inactive: activation [1] 7.83% [at 15.8 µM] | activity change, negative = cytotoxicity [2] 11.4% [at 15.8 µM] | activity change, negative = cytotoxicity [3] -0.284% [at 19 µM] | outcome [11] | outcome [12] | viability change, negative = cytotoxic [4] -0.524% [at 19 µM] | viability change, negative = cytotoxic [6] 0.478% [at 19 µM] | activity change, negative = cytotoxicity [7] 10.4% [at 19 µM] | activity, negative = inhibition [8] 2.8% [at 19 µM] | activation [9] -2.56% [at 19 µM] | viability change, negative = cytotoxic [10] 2.06% [at 19 µM]

CC(C)N(c1ccccc1)C(C)C
inactive: Potency [1] | outcome [2] | outcome [3] | Potency [4] | Potency [5] | Potency [6] | Potency [7] | outcome [8] | Potency [9] | outcome [10]

Cc1ccsc1/C=C/C1=NCCCN1C
inactive: Potency [1] | outcome [2] | outcome [3] | Potency [4] | Potency [5] | Potency [6] | Potency [7] | outcome [8] | Potency [9] | outcome [10] | Potency [13] | outcome [14]

Oc1cn2c(n1)Nc1ccc(Cl)c(Cl)c1C2
inactive: activation [1] 5.44% [at 15.8 µM] | activity change, negative = cytotoxicity [2] -0.221% [at 15.8 µM] | activity change, negative = cytotoxicity [3] 3.75% [at 19 µM] | viability change, negative = cytotoxic [4] 0.934% [at 19 µM] | activity change, negative = inhibition [5] 0.455% [at 23.6 µM] | viability change, negative = cytotoxic [6] -4.95% [at 19 µM] | activity change, negative = cytotoxicity [7] 5.38% [at 19 µM] | activity, negative = inhibition [8] 39.2% [at 19 µM] | activation [9] 5.1% [at 19 µM] | viability change, negative = cytotoxic [10] 5.01% [at 19 µM]

CN(C)c1ccc(C=O)cc1
inactive: Potency [1] | outcome [2] | outcome [3] | Potency [4] | Potency [5] | Potency [6] | Potency [7] | outcome [8] | Potency [9] | outcome [10] | Potency [13] | outcome [14]

CCCCCCCCCCCCCC
inactive: Potency [1] | outcome [2] | outcome [3] | Potency [4] | Potency [5] | Potency [6] | Potency [7] | outcome [8] | Potency [9] | outcome [10] | Potency [13] | outcome [14]

COc1cc2c(cc1OC)C(=O)CC2
inactive: Potency [1] | outcome [2] | outcome [3] | Potency [4] | Potency [5] | Potency [6] | Potency [7] | outcome [8] | Potency [9] | outcome [10]

N#Cc1ccc(C(=O)O)cc1
inactive: Potency [1] | outcome [2] | outcome [3] | Potency [4] | Potency [5] | Potency [6] | Potency [7] | outcome [8] | Potency [9] | outcome [10] | Potency [13] | outcome [14]
